Calls of active or inactive are those of the source.
Key:
[1] = optical density shifts of acrAB sulA E. coli – strain DRC41, OD650, 48 h, E. coli filamentation inducer project, primary screen (AID 1152); details: higher = more signal, called active from +8 up or from −8 down;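 also: E. coli MC1000 strain DRC41 lacking acrAB efflux pump and sulA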
[2] = probe aLefty1 binding on compound microarray – biochemical, small-molecule microarray, 635/667 nm fluorescence, primary screen (AID 1153); details: higher = more signal;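 also: score merges spot fluorescence with signal-to-noise ratio from the scanned slide images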
[3] = plasmodial surface anion channel blockers, osmotic lysis – cell-based, P. falciparum Indochina, OD700, 1 h, primary screen (AID 1154); details: P. falciparum Indochina infected RBC osmotic lysis, higher = more signal, called active from +8 up or from −8 down
[4] = plasmodial surface anion channel blockers, osmotic lysis – cell-based, P. falciparum Indochina, OD700, 2 h, primary screen (AID 1155);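 also: lysis reports solute entry through the parasite surface anion channel PSAC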; details: P. falciparum Indochina infected erythrocytes, higher = more signal, called active from +8 up or from −8 down
[5] = changes in parasitized red cell lysis, either direction – P. falciparum Indochina, OD700, 3 h, PSAC antagonist project, primary screen (AID 1156); details: P. falciparum-infected erythrocytes, osmotic lysis, higher = more signal, called active from +8 up or from −8 down
[6] = plasmodial surface anion channel blockers, osmotic lysis – cell-based, P. falciparum Indochina, OD700, 18 h, primary screen (AID 1157); details: P. falciparum Indochina infected erythrocytes, osmotic lysis OD700, 18 h; higher = more signal, called active from +8 up or from −8 down
[7] = S6 kinase pathway phospho-S6 level changes – cell-based, A549, cytoblot, luminescence, serum-stimulated, primary screen (AID 1158); details: 5 h, higher = more signal;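 also: serum-stimulated A549 lung adenocarcinoma cells; signal is phosphorylated S6 detected by cytoblot immunostaining with HRP secondary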
[8] = molecular target: NADPH oxidase 2 (Homo sapiens) (UniProt P04839); assay: compounds shifting NOX2 Amplex Red fluorescence – cell-based, HEK293-NOX2, PMA-stimulated, NOX inhibitor project, primary screen (AID 1159); details: 45 min, higher = more signal, called active from +8 up or from −8 down; also: test concentration not given here
Chain of NADPH oxidase 2 (Homo sapiens) (P04839 whole entry, looked up): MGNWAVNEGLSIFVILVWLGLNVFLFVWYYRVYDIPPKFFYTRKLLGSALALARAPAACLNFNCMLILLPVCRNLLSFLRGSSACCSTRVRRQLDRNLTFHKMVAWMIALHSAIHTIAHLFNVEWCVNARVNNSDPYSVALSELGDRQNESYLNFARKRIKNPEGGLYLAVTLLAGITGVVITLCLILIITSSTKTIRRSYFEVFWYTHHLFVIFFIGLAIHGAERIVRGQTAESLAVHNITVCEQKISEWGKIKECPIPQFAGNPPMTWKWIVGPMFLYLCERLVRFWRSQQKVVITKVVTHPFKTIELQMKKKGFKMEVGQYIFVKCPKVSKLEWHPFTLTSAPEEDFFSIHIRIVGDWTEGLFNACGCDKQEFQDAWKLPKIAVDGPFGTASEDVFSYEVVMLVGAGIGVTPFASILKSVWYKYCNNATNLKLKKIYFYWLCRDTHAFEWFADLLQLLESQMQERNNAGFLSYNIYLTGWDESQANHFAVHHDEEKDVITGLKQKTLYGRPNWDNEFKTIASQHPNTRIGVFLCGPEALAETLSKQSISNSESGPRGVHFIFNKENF

[9] = molecular target: NADPH oxidase 4 (Homo sapiens) (UniProt Q9NPH5); assay: compounds shifting NOX4 Amplex Red fluorescence – cell-based, HEK293-NOX4, tetracycline-induced, NOX inhibitor project, primary screen (AID 1160); details: HEK293-NOX4, Amplex Red H2O2 fluorescence, 45 min; higher = more signal, called active from +8 up or from −8 down
Chain of NADPH oxidase 4 (Homo sapiens) (Q9NPH5 whole entry, looked up): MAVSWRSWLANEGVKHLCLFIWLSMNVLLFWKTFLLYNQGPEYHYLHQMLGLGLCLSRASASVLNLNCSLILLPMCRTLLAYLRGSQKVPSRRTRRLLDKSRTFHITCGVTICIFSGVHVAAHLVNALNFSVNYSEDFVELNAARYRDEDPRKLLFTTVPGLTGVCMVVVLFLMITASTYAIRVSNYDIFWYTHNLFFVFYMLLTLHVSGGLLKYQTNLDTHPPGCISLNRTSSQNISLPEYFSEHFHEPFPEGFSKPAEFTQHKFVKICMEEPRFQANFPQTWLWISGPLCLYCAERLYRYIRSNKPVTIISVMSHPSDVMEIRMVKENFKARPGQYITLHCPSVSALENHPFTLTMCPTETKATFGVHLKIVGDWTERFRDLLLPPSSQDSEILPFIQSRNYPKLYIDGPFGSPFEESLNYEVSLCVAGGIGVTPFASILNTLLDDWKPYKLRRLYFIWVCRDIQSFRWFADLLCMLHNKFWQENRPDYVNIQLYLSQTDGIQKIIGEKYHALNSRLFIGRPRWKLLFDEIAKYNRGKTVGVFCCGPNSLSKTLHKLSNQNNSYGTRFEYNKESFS

[10] = molecular target: NADPH oxidase 5 (Homo sapiens) (UniProt Q96PH1); assay: compounds shifting NOX5 Amplex Red fluorescence – cell-based, HEK293-NOX5, NOX inhibitor project, primary screen (AID 1161); details: HEK293-NOX5, ionomycin, 45 min, higher = more signal
Chain of NADPH oxidase 5 (Homo sapiens) (Q96PH1 whole entry, looked up): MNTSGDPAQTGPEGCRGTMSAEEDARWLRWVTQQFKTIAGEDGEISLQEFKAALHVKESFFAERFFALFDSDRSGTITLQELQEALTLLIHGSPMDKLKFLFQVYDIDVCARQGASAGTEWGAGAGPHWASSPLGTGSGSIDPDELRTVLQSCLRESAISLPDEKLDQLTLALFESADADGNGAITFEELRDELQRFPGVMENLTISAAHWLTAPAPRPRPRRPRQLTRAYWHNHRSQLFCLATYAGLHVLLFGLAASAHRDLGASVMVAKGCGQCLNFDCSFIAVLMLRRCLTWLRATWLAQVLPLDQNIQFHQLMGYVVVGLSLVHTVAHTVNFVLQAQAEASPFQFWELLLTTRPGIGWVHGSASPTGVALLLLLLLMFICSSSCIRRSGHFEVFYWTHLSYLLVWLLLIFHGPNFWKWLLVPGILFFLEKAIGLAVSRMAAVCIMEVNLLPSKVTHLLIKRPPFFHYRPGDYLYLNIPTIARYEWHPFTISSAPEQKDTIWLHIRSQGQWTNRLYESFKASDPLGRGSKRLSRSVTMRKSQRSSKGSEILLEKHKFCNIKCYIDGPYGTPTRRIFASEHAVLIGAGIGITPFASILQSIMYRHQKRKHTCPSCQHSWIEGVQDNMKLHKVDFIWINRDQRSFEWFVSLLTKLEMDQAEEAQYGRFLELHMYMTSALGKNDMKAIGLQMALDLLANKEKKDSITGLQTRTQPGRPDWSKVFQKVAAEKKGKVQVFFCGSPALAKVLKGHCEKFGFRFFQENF

[11] = compound effects on lung adenocarcinoma cell viability – A549, calcein-AM fluorescence, 48 h, basal, profiling panel (AID 1162); details: higher = more signal; also: test concentration not given here
[12] = compound effects on differentiated 3T3-L1 adipocyte viability – cell-based, 3T3-L1 adipocytes, calcein-AM fluorescence, 48 h, basal, profiling panel (AID 1163); details: 3T3-L1 adipocytes viability, higher = more signal; also: test concentration not given here
[13] = compound effects on hepatocellular carcinoma cell viability – HepG2, calcein-AM fluorescence, 48 h, basal, profiling panel (AID 1164); details: higher = more signal; also: test concentration not given here
[14] = compound effects on multiple myeloma cell viability – MM1S, calcein-AM fluorescence, 48 h, basal, profiling panel (AID 1165); details: higher = more signal;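 also: viability of MM1S multiple myeloma cells under basal unstimulated conditions; test concentration not given here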
[15] = calcein-AM signal in unstimulated myeloma cells – cell-based, calcein-AM fluorescence, 48 h, PK04 Diversity Set, profiling panel (AID 1166); details: RPMI8226 myeloma viability, higher = more signal;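 also: cells grown under basal conditions without added stimulus; test concentration not given here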
[16] = JC-1 mitochondrial signal, unstimulated HepG2 cells – cell-based, JC-1 fluorescence, 24 h, 100 nL compound, profiling panel (AID 1167); details: HepG2 mitochondrial potential, higher = more signal; also: test concentration not given here
[17] = JC-1 mitochondrial signal, unstimulated adipocytes – cell-based, JC-1 fluorescence, 3T3-L1 adipocytes, 24 h, 100 nL compound, profiling panel (AID 1168); details: JC-1 mitochondrial fluorescence, higher = more signal, called active from +8 up or from −8 down; also: test concentration not given here
[18] = JC-1 mitochondrial signal, unstimulated myeloma cells – cell-based, JC-1 fluorescence, RPMI8226, 24 h, 100 nL compound, profiling panel (AID 1169); details: JC-1 mitochondrial potential fluorescence, higher = more signal; also: test concentration not given here
[19] = JC-1 mitochondrial signal, unstimulated MM1S myeloma – cell-based, JC-1 fluorescence, 24 h, 100 nL compound, profiling panel (AID 1170); details: MM1S mitochondrial potential, higher = more signal; also: test concentration not given here
[20] = resazurin metabolic signal in A549 cells – cell-based, resazurin fluorescence, 24 h, PK04 Diversity Set, profiling panel (AID 1171); details: A549 viability, higher = more signal, called active from +8 up or from −8 down; also: test concentration not given here

Structure (SMILES) | z-score [1] | composite z-score [2] | z-score [3] | z-score [4] | z-score [5] | z-score [6] | z-score [7] | z-score [8] | z-score [9] | z-score [10] | z-score [11] | z-score [12] | z-score [13] | z-score [14] | z-score [15] | z-score [16] | z-score [17] | z-score [18] | z-score [19] | z-score [20]
O=C1C=CC(=O)[C@@H]2CC(COc3ccccc3)=C3[C@@H](CCc4ccccc4)OB(O)C[C@@H]3[C@H]12 | -0.365 (inactive) | 0.0491 | 3.41 (inactive) | -0.0365 (inactive) | -0.0433 (inactive) | 0.0107 (inactive) | 0.0482 | -0.511 (inactive) | -3.32 (inactive) | -5.88 | -0.491 | -1.23 | -0.478 | -3.22 | -3.95 | -3.77 | -1.83 (inactive) | -1.01 | -2.46 | -0.108 (inactive)
CC(=CC1CCCCC1)[C@@H](NC(=O)c1ccc(C(F)(F)F)cc1)c1ccc(-c2ccccc2)cc1 | -2.14 (inactive) | 0.117 | 3.47 (inactive) | 1.03 (inactive) | 0.482 (inactive) | 0.813 (inactive) | 0.299 | -0.709 (inactive) | -0.683 (inactive) | 0.0858 | -0.165 | -0.791 | -0.839 | -1.5 | -2.06 | -2.33 | -1.09 (inactive) | -0.515 | -0.693 | 0.334 (inactive)
CC(C)N1C(=O)c2ccccc2[C@@H](C(=O)NCCCN(C)C)[C@@H]1c1ccc(CO)cc1 | -0.534 (inactive) | 1.17 | 2.45 (inactive) | -0.0098 (inactive) | 2.5 (inactive) | 0.181 (inactive) | -0.0692 | 1.08 (inactive) | -0.858 (inactive) | -1.54 | 0.177 | 1.46 | 0.0397 | 0.551 | -0.981 | 1.09 | -0.205 (inactive) | 0.75 | 0.499 | -0.565 (inactive)
Cc1ccc(S[C@]2(C(=O)NCCN3CCOCC3)CC(=O)N(Cc3cc(C(F)(F)F)cc(C(F)(F)F)c3)[C@@H]2c2ccc(CO)cc2I)cc1 | 0.288 (inactive) | 0.0742 | 2.66 (inactive) | -0.599 (inactive) | -1.61 (inactive) | -1.68 (inactive) | 0.704 | 2.05 (inactive) | -0.995 (inactive) | 3.01 | 0.356 | 0.712 | -0.554 | -2.1 | -1.92 | -0.168 | -0.227 (inactive) | -0.2 | -1.57 | 0.36 (inactive)
